tim23-1 inh – growth inhibitors of tim23-1 mutant yeast, primary screen, luminescence, uHTS. S. cerevisiae tim23-1 growth, BacTiter-Glo luminescence, 24 h. 1.3% of 330,000 active. inhibition, % at 20 µM;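 active means growth inhibition of the mutant yeast at or above 50%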;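 further: temperature-sensitive mutant grown at 25 °C; plate controls were DMSO-treated mutant yeast for no effect and medium wells lacking yeast for full effect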
tim10-1 inh – growth inhibitors of tim10-1 mutant yeast, primary screen, luminescence, uHTS; S. cerevisiae tim10-1 ts strain growth, BacTiter-Glo, 24 h; inhibition, % at 20 µM; 2.2% of 330,000 active; AID 463190, 2010;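 active means inhibition of at least 40%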;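 further: mutant grown at 25 °C; 0% = DMSO wells with yeast and 100% = wells holding no yeast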
TIM10 inh – growth inhibitors of isogenic TIM10 control yeast, primary screen, counter-screen for tim10-1 yeast inhibitor project, luminescence, uHTS. S. cerevisiae TIM10 strain growth, BacTiter-Glo luminescence, 24 h. inhibition, % at 10 µM. 1.4% of 330,000 active;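 active means inhibition of 40% or more at the single tested concentration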;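 further: wild-type TIM10 isogenic control strain grown at permissive 25 °C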
PfHsp90 set2 – growth inhibition of PfHsp90-expressing yeast, primary screen, antimalarial PfHsp90 inhibitor project, S. cerevisiae, BacTiter-Glo luminescence, single point, set 2 | BacTiter-Glo ATP, 48 h; yeast lacking PDR1 and PDR3 efflux regulators | inhibition, % at 9.4 µM | 0.32% of 310,000 active | AID 504621, 2011;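 active means every replicate shows inhibition above about 80%, whatever the replicate mean, limit read from the data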;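 further: 0% = DMSO neutral controls and 100% = 20 µM radicicol positive controls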
NALP3 yeast inh – NALP3 inflammasome inhibitors in reconstituted yeast, primary screen, luminescence, uHTS | Yeast reconstituted NLRP3/ASC/caspase-1, beta-gal luminescence, 24 h | inhibition, % at 10 µM | 0.39% of 330,000 active | AID 2825, 2010;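 active means inhibition of 50% or more; inactive means inhibition below 50%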;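 further: plate controls were induced DMSO wells for no effect and uninduced yeast grown without galactose for full effect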
SKKanGAS inh – S. pyogenes SKKanGAS growth inhibitors in kanamycin, primary screen, streptokinase expression inhibitor project, SKKanGAS strain, BacTiter-Glo luminescence; 6 h; inhibition, % at 7.5 µM; 1.3% of 300,000 active; AID 1662, 2009;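 active means mean replicate score, as percent of positive control median, at least 50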;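 further: strain carries kanamycin resistance gene driven by streptokinase promoter and grows in 40 µg/ml kanamycin; loss of luminescence reflects streptokinase promoter inhibition or plain growth inhibition; 0% = median of DMSO wells and 100% = positive control at its reference dose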
Active calls of the source: *; · = no result shown; ! = not confirmed by another sample. Compounds with a hit are over-represented: about 4.6% of the library has one in this group of screens.

SMILES	tim23-1 inh	tim10-1 inh	TIM10 inh	PfHsp90 set2	NALP3 yeast inh	SKKanGAS inh
O=C(C1CC1)N1CCc2cc(S(=O)(=O)N3CCOCC3)ccc21	10	10	-7	11	-16	10
C/C(=N\NC(=O)c1ccc(F)cc1)c1ccccn1	13	-1	19	9	47	89*
OCCOCCn1c(C2CCCN2c2nc(-c3ccc(F)cc3)cs2)nc2cc(C(F)(F)F)ccc21 (configuration not stated)	23	28	-36	108*	2	24
O=C(Nc1nnc(C2=COCCO2)o1)c1cccc([N+](=O)[O-])c1	-3	-15	12	32	7	1
O=C(Nc1cccnc1Cl)c1cc(-c2ccc(Br)cc2)on1	11	2	-15	12	18	-6
Cc1ccc(C)c(NC(=O)CN(C)C(=O)c2ccc(-c3cccc(C(F)(F)F)c3)o2)c1	27	21	7	2	16	5
S=c1[nH]nc(-c2cccs2)n1/N=C/c1cn(-c2ccccc2)nc1-c1ccccc1	29	23	17	-74	16	75*
Cc1cccc(C(=O)NNC(=S)NC(=O)c2cccs2)c1	14	18	19	-11	21	76*
COc1ccccc1Oc1cn[nH]c1-c1ccc(OCC(=O)NN)cc1O	8	12	13	3	19	50*
CC(=O)OCC1=C(C(=O)O)N2C(=O)[C@@H](NC(=O)Cc3cccs3)[C@H]2SC1	7	8	0	-18	-1	103*
Cc1ccn2c(NC3CCCC3)c(-c3ccccn3)nc2c1	3	19	31	-13	6	91*
COc1ccccc1C(=O)NC(=S)NNC(=O)c1sc2ccccc2c1Cl	-37	-6	2	3	8	118*
COc1cc(NS(=O)(=O)c2ccc(C)cc2)c2ncccc2c1	21	23	10	·	-7	82*
COc1ccc([C@H]2CC(=O)C=C(c3ccc(F)cc3OCc3ccccc3)C2)cc1OC	26	6	10	-20	7	·
Cc1sc2ncnc(SCC(=O)N3CCCC(C(F)(F)F)C3)c2c1C (configuration not stated)	19	5	10	1	21	55*
CC(C)[C@H](NC(=O)N1CC(=O)Nc2ccccc21)C(=O)N[C@@H](Cc1ccccc1)C(=O)O	10	1	1	11	11	94*
CC(C)c1ccc(C(CC(=O)O)NC(=O)c2cccs2)cc1 (configuration not stated)	7	10	-6	14	-2	-5
COc1cc(C(=O)Nc2scc(-c3ccc(Br)cc3)c2C(=O)O)cc(OC)c1OC	27	26	16	-9	17	37
COc1ccc(Cl)cc1/C=C/c1ccc2cccc(O)c2n1	12	13	12	-22	26	89*
C[C@@H](NC(=O)c1nc[nH]c1C(=O)N[C@@H](Cc1ccccc1)C(=O)OC(C)(C)C)c1ccccc1	15	12	8	-13	9	84*
CC(=O)N(C1=C(Cl)C(=O)c2ccccc2C1=O)C1CCCCC1	27	21	36	109*	18	53*
CCCCCCCCCC(=O)NNC(=O)c1c(O)c2ccccc2n(CC)c1=O	-6	-14	-4	3	10	30
COC(=O)c1ccc2nc(NC(=O)C3CCCCC3)sc2c1	5	13	-2	5	18	-16
NC(=S)N/N=C\c1c(OCc2ccccc2Cl)ccc2ccccc12	-3	-8	14	-17	19	50*
CCCCCCCCCCOC(=O)Cn1c(COc2ccc(OC)cc2)[n+](C)c2ccccc21	26	30	33	108*!	15	13
SMILES	tim23-1 inh	tim10-1 inh	TIM10 inh	PfHsp90 set2	NALP3 yeast inh	SKKanGAS inh
O=C(Oc1c(Cl)cc(Cl)c2cccnc12)N1CCCCC1	40	37	21	-50	13	-5
Cc1cc(Cl)ccc1OCC(=O)OCC(=O)NCCNC(=O)COC(=O)COc1ccc(Cl)cc1C	·	·	·	16	·	·
COc1ccc(Cl)cc1NC(=S)NCCc1ccc(S(N)(=O)=O)cc1	-9	7	15	-17	12	6
COc1ccc(C(C)(C)C)cc1NC(=O)Nc1ccc2c(c1)OCO2	48	33	29	86*	23	10
Cc1n[nH]c(C)c1CCC(=O)N/N=C/C=C/c1ccccc1	6	11	4	-3	2	-3
CC(=O)Nc1nc2ccccc2n1CCOc1ccccc1	13	24	14	0	-11	63*
C=CCSc1nc(-c2ccccc2)c2cc(Cl)ccc2n1	13	9	-6	·	15	57*
O=C1c2cccc3c([N+](=O)[O-])ccc(c23)C(=O)N1O	46	-21	15	12	11	79*
COc1ccc(-n2sc3c(c2=S)-c2cc(OC)ccc2NC3(C)C)cc1	33	23	5	21	14	24
NS(=O)(=O)c1cccc(NC(=O)COC(=O)c2cc(-c3ccc(Cl)cc3)nc3ccccc23)c1	5	16	29	-12	-2	91*
CC(C)OC(=O)c1sc2nc(-c3ccccc3)ccc2c1N	19	34	-1	-28	25	-11
COc1cc(/C=C/c2cccc[n+]2C)ccc1OCC(=O)Nc1ccccc1C	-16	4	-3	12	16	3
O=C(/C=C/c1ccccc1)NC(NC(=S)Nc1cc(Cl)ccc1Cl)C(Cl)(Cl)Cl (configuration not stated)	4	20	5	18	10	52*
Cc1cccc(C(=O)NC(=S)NNC(=O)COc2ccc(Cl)cc2)c1	-9	10	0	1	24	62*
CCOc1ccccc1N1CCN(S(=O)(=O)c2ccc3c4c(cccc24)C(=O)N3)CC1	6	20	15	-32	19	24
COc1ccc(Nc2nnc(SCc3cc([N+](=O)[O-])cc4c3OCOC4)s2)cc1	-17	8	7	-7	-1	-11
CC(C)(C)OC(=O)NC1CCN(S(=O)(=O)c2ccc3c(c2)OCCO3)CC1	16	11	16	-4	-2	-2
CCC[C@@H]1C[C@@H](C(=O)N[C@@H](C2O[C@H](SC)[C@H](O)[C@@H](O)[C@H]2O)[C@H](C)Cl)N(C)C1 (some centres not stated)	9	14	2	·	22	104*
CCOC(=O)c1c(S(=O)(=O)N2CCCCC2C)c(C)n(C)c1C (configuration not stated)	19	21	14	0	1	-1
Oc1ccc(Br)cc1-c1cc(-c2ccccc2Cl)[nH]n1	17	17	17	-25	-10	23
CCN1/C(=C\c2ccc3cc(C)ccc3[n+]2CC)Sc2cc(C)c(C)cc21	·	·	·	94*	·	71*
Cc1nnsc1C(=O)N/N=C/c1ccccc1	-12	15	0	12	15	10
O=C1N=C(N2CCOCC2)S/C1=C/c1ccc(-c2ccccc2Cl)o1	1	24	23	-16	11	14
CN(/N=C/c1ccc(Cl)cc1)c1ncc(Cl)cc1C(F)(F)F	-13	-12	-16	-21	17	73*
